Here are results for 57 molecules from PubChem BioAssay AID652017 (The Scripps Research Institute Molecular Screening Center, 2013).

The whole screen tested about 370,000 compounds, of which about 3,800 (1%) were called active. This is one part of a sample in which actives are shown more often than they occur. A number with no mark means an inactive call. No stated cut-off is given here; in the data, active means activation above about 7.8%; inactive means the rest.

The test can be described thus: SMARCA2 (BRM) function activators, primary screen, cell-based, luminescence, high throughput (AID 652017).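 Further: 0% = vehicle wells and 100% = reference activator wells.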 As to conditions: MG213 cells, MMTV-luciferase reporter, dexamethasone, overnight; at 9.1 µM; active compounds read high. A general note: Reporter assays use an easily measured gene product as a stand-in for the process of interest.
For `O=C(COC(=O)CNC(=O)c1ccco1)Nc1ccc(F)cc1`, the activation was -3.14%.

Consider `Nn1c(SCC(=O)Nc2cccc3ccccc23)nnc1-c1cc(-c2ccc(F)cc2)n[nH]1`, for which the activation was -3.63%.

Consider `CCC(C)c1ccc(NC(=S)N2CCCC2)cc1` (configuration not stated), for which the activation is -0.97%.

`CN1CCC(=NNC(=O)c2ccc(N(Cc3ccc(Cl)cc3)S(C)(=O)=O)cc2)CC1`: the activation is -1.44%.

As to `Cn1c(=O)c2c(nc(N/N=C/c3cccs3)n2Cc2ccc(Br)cc2)n(C)c1=O`, the activation is -0.25%.

As to `COc1ccccc1OCC(=O)OCc1cc(-c2ccco2)on1`, the activation was 1.73%.

Consider `Cc1csc(Nc2ccc(Cl)cc2)[n+]1-c1ccc(Cl)cc1`, for which the activation is -3.27%.

`COc1ccc2nc(/N=C(\N)NC(=O)Nc3ccccc3)nc(C)c2c1`: the activation was 28.8% (active).

Regarding `CC(C)(COC(=O)Nc1ccccc1)COC(=O)Nc1ccccc1`, the activation is -1.85%.

Turning to `Cc1cc(C)cc(NC(=O)N2CCC(N(C)CCC(C)C)CC2)c1`, the activation is -3.63%.

For the molecule `CCOC(=O)c1c(C)[nH]c(C2=NNC(=NC(C)COC)SC2)c1C` (configuration not stated), the activation was 10.5% (active).

In the case of `C/C(=N\NC(=S)NCc1ccccc1)C1CCCCC1`, the activation was 1.15%.

Turning to `Cc1c(C(C)c2ccccc2O)[nH]c2ccccc12` (configuration not stated), the activation is -2.39%.

As to `COc1ccc(S(=O)(=O)NC(=O)C2(C)CCN2C(=O)c2ccccc2CCc2ccccc2)cc1` (configuration not stated), the activation was -0.47%.

For the molecule `C=C(C)C1CC23C(=O)C4(C(=O)c5ccccc5)C[C@@]5(C)CCC(CC2C1(C)C)(C4=O)C35OC` (some centres not stated), the activation was -5.25%.

`CCC(=O)OCCCN1C(=O)CCC12CCC(c1ccccc1)CC2` (configuration not stated): the activation was -3.5%.

Take `CCn1c2ccccc2c2cc(NC(=O)CSc3nnc(-c4ccccc4)n3-c3ccc(C)cc3)ccc21`: the activation was -2.83%.

`N#C/C=C1\Sc2ccccc2C(=O)N1CC(=O)N1CCN(S(=O)(=O)c2ccccc2)CC1`: the activation is 6.51%.

With `O=C(CN1CCCc2ccccc21)NCc1ccc(F)cc1`, the activation was 4.7%.

For the molecule `CCOC(=O)[C@@]12CN(C(=O)OC(C)(C)C)CC=C1N(Cc1ccc(OC)cc1)C(=O)[C@H]2CC(=O)NCc1ccc(OC)c(OC)c1`, the activation was -2.13%.

For the molecule `COCCNC(=O)c1ccccc1-c1nc(-c2ccccc2Cl)no1`, the activation is 3.36%.

For `Cc1ccc(S(=O)(=O)N2CCC(C(=O)N3CCCCCCC3)CC2)cc1`, the activation was -3.84%.

As to `Cc1c(NC(=O)CSc2cccc3cccnc23)c(=O)n(-c2ccccc2)n1C`, the activation is 8.2% (active).

As to `Cc1cc(C)n2nc(C(=O)NC(C)(C)C)nc2n1`, the activation is 1.51%.

Turning to `CCC1CCC/C1=N\NC(=O)c1ccc(Cl)cc1` (configuration not stated), the activation was 10.3% (active).

With `COc1ccccc1CN(C)C(=O)c1cc2ccccc2o1`, the activation was -0.29%.

In the case of `CCC(C(=O)NC(C)(C)C)n1c(-c2ccccc2)nc2ccccc21` (configuration not stated), the activation was -0.72%.

Consider `Cc1ccc(-n2c(SCC(=O)Nc3ccc(S(=O)(=O)Nc4nccs4)cc3)nnc2-c2cccnc2)cc1`, for which the activation is -5.55%.

In the case of `COc1ccc(C(=O)N/N=c2\oc3ccccc3cc2C(N)=O)cc1`, the activation is 9.22% (active).

In the case of `CCCCOC(=O)Nc1nnc(CC(=O)NCc2ccccc2)s1`, the activation is -0.38%.

For `O=C(CCCCCN1C(=O)C2C3C=CC(C3)C2C1=O)Nc1ccccc1` (configuration not stated), the activation was -2.37%.

As to `COc1ccc(OCc2cccc(C(=O)N3CCCC3)c2)cc1`, the activation is 7.84% (active).

Take `COc1cccc(-c2nc3cc(C)ccc3o2)c1`: the activation was 7.97% (active).

As to `COc1ccc(CN2CCOC2=O)cc1OC`, the activation is -2.13%.

With `COCC(=O)Nc1c(I)c(C(=O)NCC(O)CO)c(I)c(C(=O)N(C)CC(O)CO)c1I` (configuration not stated), the activation was -1.43%.

For `CC(C)C[C@H]1CNC(=O)C(=O)N1C[C@@H]1CCCN1C[C@H](Cc1ccccc1)N1C[C@H](CC(C)C)N(CC2CCCCCC2)C(=O)C1=O`, the activation was -3.56%.

On to `CC(C)CNc1cccc2c1S(=O)(=O)N(Cc1cn(Cc3ccccc3C(F)(F)F)nn1)Cc1ccccc1O2`, for which the activation is -2.65%.

Turning to `COc1ccc(S(=O)(=O)NC(C)C(=O)N2CCCCCC2)cc1` (configuration not stated), the activation is 8.03% (active).

With `CN(CCO)c1cccc2c1S(=O)(=O)N(Cc1cn(Cc3ccc(C(F)(F)F)cc3)nn1)Cc1ccccc1O2`, the activation was 3.38%.

For `CC(C)NC(=O)C(=O)NCCN1CCN(S(=O)(=O)c2ccc(Cl)cc2)CC1`, the activation was -1.85%.

Turning to `COc1cccc(-c2cnc(OC(C)(C)C)nc2OC(C)(C)C)c1`, the activation is -2.58%.

As to `N#Cc1ccccc1NC(=O)c1cccc(COc2ccc(Cl)cc2Cl)c1`, the activation is 9.56% (active).

Take `CN(C)CC(=O)N[C@@H]1C[C@@H]2O[C@H](CO)CC[C@@H]2O[C@@H]1CCc1ccc(C#Cc2ccccc2)cc1`: the activation is 0.56%.

With `CCCn1nc(C(=O)NNC(=O)CSCC(=O)Nc2cc(C)on2)c2ccccc2c1=O`, the activation is -2.41%.

`COc1ccc(COCC(O)CN2CCC(C(N)=O)CC2)cc1` (configuration not stated): the activation was -2.59%.

As to `C=CCN1C(=O)[C@H](CC(=O)N2CCN(C(=O)OCC)CC2)[C@@]2(C(=O)OCC)CCCC=C12`, the activation is -0.21%.

In the case of `Cc1ccc(C(=O)OC2=CC(=O)CC(C)(C)C2)cc1`, the activation was 2.66%.

Regarding `Cc1ccc(S(=O)(=O)N2C[C@@H]3CCCC[C@@H]3[C@@H](C)[C@H]2c2cn(Cc3ccccc3)c3ccc(F)cc23)cc1`, the activation was -2.92%.

As for `O=C(NC1CCC1)c1ccc(C#Cc2cccc(F)c2)c[n+]1[O-]`, the activation is -2.93%.

Turning to `CCOC(=O)C(=O)N(Cc1ccccc1)c1ccccc1C(=O)Nc1cc(OC)ccc1OC`, the activation is -5.19%.

As to `O=C(c1cccs1)C1C(c2ccc(Br)cc2)NC(=S)NC1(O)C(F)(F)F` (configuration not stated), the activation is 9.18% (active).

Turning to `COC(=O)C12C=C3CC(c4ccccc4)=C3C(=O)N1Cc1[nH]c3ccccc3c1C2` (configuration not stated), the activation was -3.71%.

`COc1ccc(-c2cc(NC=O)c3ncc(-c4cccc(C(=O)N(C)C)c4)n3c2)c(OC)c1`: the activation is -4.41%.

As to `FC(F)(F)c1cccc(-c2nc3ccccc3n2C(c2ccccc2)c2nc3ccccc3[nH]2)c1` (configuration not stated), the activation is 9.93% (active).

Regarding `COC(=O)c1ccc(/C=C2/C(=O)Oc3ccccc32)cc1`, the activation is 10.5% (active).

Regarding `COc1ccc(CN(C)Cc2nc3cc(OC)c(OC)cc3c(=O)[nH]2)c(OC)c1`, the activation was -2.98%.

Take `CSc1ncc(C(=O)NCCCc2ccccc2)c(C)n1`: the activation was -0.15%.
